Measured values as given in PubChem BioAssay AID1347074 (Center for Chemical Genomics, University of Michigan, 2019).
The whole screen tested about 47,000 compounds, of which about 2,800 (6%) were called active. Cut-off read from the data, not from the text of the source: active = z-score above about 3 (passing the limit was not always enough); inactive = the rest. Shown is part of a subset that was picked to be rich in actives.

Target: Endoribonuclease Dicer (Homo sapiens) (UniProt Q9UPY3)
Assay: Dicer cleavage of pre-miR-21 blockers – biochemical, cat-ELCCA, chemiluminescence, primary screen (AID 1347074);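 note: plate controls were vehicle for no effect and no enzyme for full effect; higher signal means more uncleaved substrate so more Dicer inhibition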
Conditions: cat-ELCCA pre-miR-21 Dicer processing, at 25 µM, stronger effect = higher value

Endoribonuclease Dicer (Homo sapiens), sequence (Q9UPY3 whole entry, looked up): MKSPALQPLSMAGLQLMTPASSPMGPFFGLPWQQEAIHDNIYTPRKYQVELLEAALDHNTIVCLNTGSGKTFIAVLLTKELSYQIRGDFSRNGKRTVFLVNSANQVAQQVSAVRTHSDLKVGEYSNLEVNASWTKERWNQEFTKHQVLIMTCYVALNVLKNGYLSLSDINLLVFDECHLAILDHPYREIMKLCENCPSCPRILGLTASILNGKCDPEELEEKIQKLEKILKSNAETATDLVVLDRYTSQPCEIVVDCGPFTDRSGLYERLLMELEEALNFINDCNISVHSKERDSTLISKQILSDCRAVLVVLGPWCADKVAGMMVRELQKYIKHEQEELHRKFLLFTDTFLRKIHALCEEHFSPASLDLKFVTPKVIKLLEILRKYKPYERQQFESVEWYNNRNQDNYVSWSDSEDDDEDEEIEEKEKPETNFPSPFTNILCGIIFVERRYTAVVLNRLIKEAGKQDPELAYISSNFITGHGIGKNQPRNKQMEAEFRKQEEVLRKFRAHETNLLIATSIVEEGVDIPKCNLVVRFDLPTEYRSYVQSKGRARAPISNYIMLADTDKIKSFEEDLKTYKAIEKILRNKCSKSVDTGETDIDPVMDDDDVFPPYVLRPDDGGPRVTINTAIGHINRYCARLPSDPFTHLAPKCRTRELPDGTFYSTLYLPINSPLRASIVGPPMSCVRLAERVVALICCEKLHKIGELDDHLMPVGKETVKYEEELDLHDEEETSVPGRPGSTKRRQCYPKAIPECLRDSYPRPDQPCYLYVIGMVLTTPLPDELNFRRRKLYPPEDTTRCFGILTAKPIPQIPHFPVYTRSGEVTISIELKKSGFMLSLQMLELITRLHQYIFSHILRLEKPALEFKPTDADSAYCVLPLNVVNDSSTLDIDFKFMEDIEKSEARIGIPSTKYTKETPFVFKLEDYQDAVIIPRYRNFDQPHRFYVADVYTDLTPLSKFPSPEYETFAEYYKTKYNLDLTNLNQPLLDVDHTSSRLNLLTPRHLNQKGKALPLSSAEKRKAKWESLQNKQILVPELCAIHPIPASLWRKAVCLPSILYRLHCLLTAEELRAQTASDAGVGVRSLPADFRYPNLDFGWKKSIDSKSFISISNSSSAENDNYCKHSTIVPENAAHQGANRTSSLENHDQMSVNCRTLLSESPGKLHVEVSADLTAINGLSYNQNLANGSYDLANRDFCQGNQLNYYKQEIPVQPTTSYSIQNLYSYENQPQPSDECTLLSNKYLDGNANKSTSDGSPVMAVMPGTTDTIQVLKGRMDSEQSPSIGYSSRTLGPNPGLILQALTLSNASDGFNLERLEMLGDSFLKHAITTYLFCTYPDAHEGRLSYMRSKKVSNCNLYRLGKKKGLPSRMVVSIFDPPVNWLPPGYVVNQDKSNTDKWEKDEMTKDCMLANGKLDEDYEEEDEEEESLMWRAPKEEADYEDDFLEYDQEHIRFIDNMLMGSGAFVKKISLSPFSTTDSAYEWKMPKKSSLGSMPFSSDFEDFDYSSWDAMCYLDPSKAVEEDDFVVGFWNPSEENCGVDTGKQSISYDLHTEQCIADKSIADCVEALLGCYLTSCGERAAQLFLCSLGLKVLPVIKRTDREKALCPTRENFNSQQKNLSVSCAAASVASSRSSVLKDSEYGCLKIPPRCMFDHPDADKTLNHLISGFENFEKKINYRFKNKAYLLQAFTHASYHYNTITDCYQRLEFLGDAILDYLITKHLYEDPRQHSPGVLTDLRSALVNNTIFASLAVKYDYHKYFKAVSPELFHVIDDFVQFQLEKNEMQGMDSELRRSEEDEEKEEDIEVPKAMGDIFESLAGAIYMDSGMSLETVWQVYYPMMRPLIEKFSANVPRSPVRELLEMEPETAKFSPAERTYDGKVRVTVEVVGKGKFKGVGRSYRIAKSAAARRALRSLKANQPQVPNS

Compound | z-score
O=C(c1cccnc1)N(c1ccc2oc(=O)sc2c1)S(=O)(=O)c1ccccc1 | 3.74 (active)
Cc1nn(Cc2ccc(C(=O)NCc3ccccn3)o2)c(C)c1[N+](=O)[O-] | 1.35 (inactive)
CC1(C)SC2C(NC(=O)COc3ccccc3)C(=O)N2C1C(=O)O (centres undefined) | 1.11 (inactive)
Cc1cc(C)n(C(=O)COc2ccc3ccccc3c2Br)n1 | 2.85 (inactive)
Cc1ccc(-n2c(C)nc3sc4c(c3c2=O)CCC(C)C4)cc1 (centres undefined) | -0.76 (inactive)
COc1ccc(Cl)cc1NC(=O)CSc1nc2ncccc2[nH]1 | 3.45 (active)
CC1CCc2c(sc3ncnc(SC(C)C(=O)O)c23)C1 (centres undefined) | -0.91 (inactive)
O=C1CC(NCC2CCCCC2)C(=O)N1c1ccccc1 (centres undefined) | 3.63 (active)
CCc1[nH]nc2c1C(c1ccc(OC)c(OC)c1)C(C#N)=C(N)O2 (centres undefined) | -3.59 (inactive)
CC(C)(C)c1cc2nc(-c3ccc4c(c3)CCC4)cc(C(F)(F)F)n2n1 | -1.01 (inactive)
CN(C)c1ccc(NC(=O)C(=O)NCCO)cc1 | 3.85 (active)
COCc1cc(C)nc(Nc2ccc(C)cc2)c1C#N | -0.19 (inactive)
CC1(C)Cc2c(sc3ncn4nc(-c5ccco5)nc4c23)C(C)(C)N1 | 0.09 (inactive)
FC(F)(F)c1ccnc(NCCNc2nccc(C(F)(F)F)n2)c1 | -0.42 (inactive)
c1ccc(Nc2nc(-c3ccncc3)cs2)nc1 | 2.79 (inactive)
COc1ccc(S(=O)(=O)N(C(=O)c2ccncc2)c2ccc3oc(=O)sc3c2)cc1OC | 3.3 (active)
Cc1ccc(C(=O)NNc2ncnc3sccc23)cc1 | 0.13 (inactive)
O=S(=O)(c1cccc(-c2cn3ccccc3n2)c1)N1CCCC1 | -0.49 (inactive)
COCCCNC(=S)N/N=C/c1ccccc1Cl | -0.35 (inactive)
COc1ccc(CCNC(=O)CCC(=O)O)cc1OC | 1.57 (inactive)
CCOc1ccc(S(=O)(=O)Nc2ccncc2)c(C)c1C | 0.59 (inactive)
Cc1ccc(C(=O)CC2(O)C(=O)N(CN3CCCCC3)c3ccc(Br)cc32)cc1 (centres undefined) | 0.51 (inactive)

Compound | z-score
Cc1oc2ccc(NS(=O)(=O)c3ccc4c5c(cccc35)C(=O)N4)cc2c1C(=O)OC(C)C | 2.44 (inactive)
CCOC(=O)C(NC(=O)c1ccccc1)(OC(C)C)C(F)(F)F (centres undefined) | 0.49 (inactive)
COc1cccc(C2Nc3cccc4cccc(c34)N2)c1 | 3.24 (active)
COc1ccc(NC(=O)NCc2c(-c3ccccc3)noc2C)cc1OC1CCCC1 | -0.22 (inactive)
Clc1ccc(-c2nn3c(-c4ccc(Cl)cc4)nnc3s2)cc1 | 0.14 (inactive)
Oc1ccccc1-c1nc(/C=C/c2cccs2)no1 | 2.56 (inactive)
Cc1ccc(-n2nnnc2-c2cnc3ccccc3c2C)cc1 | -0.58 (inactive)
CCOC(=O)c1c(N)sc2c1CC(C)(C)OC2 | -0.32 (inactive)
O=C(O)C1=Cc2cc(Cl)ccc2OC1 | 1.52 (inactive)
CSc1scc(NC(=O)Nc2cc(Cl)cc(Cl)c2)c1S(=O)(=O)C(C)C | 30.2 (active)
Cc1ccc(N=C2SC3(CC3)C(=O)N2c2ccc(C)cc2)cc1 | 0.49 (inactive)
CCOC(=O)c1c(C)nn(-c2ncccc2[N+](=O)[O-])c1C | -0.17 (inactive)
CC1(C)Cc2c(C#N)c(SCc3nc4ccccc4[nH]3)nc(N3CCOCC3)c2CO1 | -1.2 (inactive)
COc1csc2nc(C)cc(C)c12 | 2.93 (inactive)
N#C/C(=C\c1sccc1Oc1ccccc1)S(=O)(=O)c1ccc(Cl)cc1 | -1.9 (inactive)
O=C(NNc1nc(-c2ccc(F)cc2)cs1)c1ccc(Cl)cc1 | 5.33 (active)
O=C1N(c2ccccc2)C(=Nc2ccccc2)SC12CC2 | 4.33 (active)
CCOC(=O)C1=C(c2ccccc2)Nc2nc3ccccc3n2C1c1ccc(O)c(OCC)c1 (centres undefined) | -6.05 (inactive)
O=[N+]([O-])c1ccc(Sc2ccc(Cl)cc2)nc1 | -0.03 (inactive)
CCOC(=O)c1ccc(NC(=S)N(Cc2ccccc2)C(C)C)cc1 | -0.22 (inactive)
CSc1sc(C(=O)NN)cc1C#N | 1.26 (inactive)
CCOC(=O)c1sc(SC)c(-c2ccccc2)c1N | 11.5 (active)

Compound | z-score
O=C1/C(=C/c2cc(Br)cs2)Cc2ccccc21 | -0.91 (inactive)
NC(=O)CN1C(=O)C(O)(CC(=O)c2ccc3c(c2)CCCC3)c2ccccc21 (centres undefined) | -1.03 (inactive)
Cc1ccnc(NC(c2ccc(O)cc2)c2ccc3ccc(C)nc3c2O)c1 (centres undefined) | 4.59 (active)
O=C(N/C=C/c1ccsc1)Nc1cc(C(F)(F)F)cc(C(F)(F)F)c1 | 0.88 (inactive)
Cc1ccc(C(=O)Nc2ccccc2Sc2nc3ccccc3c(C)c2C#N)cc1 | -1.01 (inactive)
C/C(=N\NC1=NCCCN1)c1ccc(Cl)cc1 | -0.42 (inactive)
COCCCn1c2c(c(=O)[nH]c1=O)C(c1ccc(C(=O)O)cc1)C1=C(N2)c2ccccc2C1=O (centres undefined) | -1.05 (inactive)
Cc1cc2c(cc1C)CSC(C)(c1cccc([N+](=O)[O-])c1)SC2 | -1.77 (inactive)
O=C(O)CC(CC(=O)Oc1ccccc1N1CCCCC1)c1ccccc1 (centres undefined) | 4.46 (active)
Nc1cc(=O)[nH]c(SCC(=O)Nc2ccccc2F)n1 | 1.47 (inactive)
Cc1ccc(-c2nnc(Nc3ccccc3)c3ccccc23)cc1S(=O)(=O)NCCO | 0.4 (inactive)
CC1(C)N=C(N)N=C(N)N1c1cc(Cl)c(Cl)cc1Cl | -0.47 (inactive)
O=C1c2cccc3cc(Br)cc(c23)C(=O)N1CCO | 2.14 (inactive)
O=C1C(=O)N(CCCn2ccnc2)C(c2ccco2)/C1=C(\O)c1ccccc1 (centres undefined) | 2.79 (inactive)
COCCCNC(=S)Nc1ccc(C)cc1C | -0.42 (inactive)
Cn1c(Oc2ccccc2Br)nc2c1c(=O)n(Cc1ccccc1)c(=O)n2C | 5.58 (active)
COC(=O)c1sc(C(F)(F)F)c(-c2ccccc2)c1S(=O)(=O)N(C)C | 0.21 (inactive)
Cn1c(-c2ccccc2)cnc1NCc1c(F)cccc1Cl | 2.86 (inactive)
Cc1ccc(C2CC(c3cccc(C)c3)n3nc(N)nc3N2)cc1 (centres undefined) | 0.14 (inactive)
O=[N+]([O-])c1cc(-c2cnc3ccccc3n2)ccc1Sc1ccccn1 | 15.7 (inactive)
